# In PubChem BioAssay (Tox21):
# Records with an inconclusive call do not appear. Activity calls are given as the source filed them. The call rests on the fitted dose curve.
# Test: qHTS assay for small molecule agonists of the p53 signaling pathway - cell viability (AID 651633);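 further: p53RE-bla HCT reporter cells with a stable beta-lactamase p53 reporter; nearly all actives have a fitted effect of over 30% in size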
# Details: p53RE-bla HCT-116 viability, ATP luminescence, 16 h; series mostly up to 83.3 µM; activity change, negative = cytotoxicity: at the top concentration
# Outline: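 Viability counter-read: CellTiter-Glo luminescence (30 min, room temperature) in the same p53RE-bla plates. These plates had been exposed to compounds for 16 h at 37 C.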
# On the % scale 0 is the no-effect control and ±100 the full control effect.
row,Structure (SMILES),"activity change, negative = cytotoxicity"
1,CC(C)(C)N(CCO)CCO,-10.3% [at 95.3 µM] (inactive)
2,COc1cc(C)cc(O)c1,11.3% (inactive)
3,COc1ccc(NC(C)=O)cc1,-16.7% [at 95.3 µM] (inactive)
4,CC(=O)c1ccc(C)cc1,11.2% (inactive)
5,COC(C(=O)O)c1ccccc1 (stereo not given),21.8% (inactive)
6,COc1ccc(COC=O)cc1,-7.41% (inactive)
7,CCCCC=O,-13.6% (inactive)
8,C#CC(O)CCCCC (stereo not given),-12.6% [at 95.3 µM] (inactive)
9,COc1cc(CCC(C)=O)ccc1O,-16.8% (inactive)
10,NC(N)=NS(=O)(=O)c1ccc(N)cc1,21.4% [at 39.1 µM] (inactive)
11,NC(=O)c1ncn([C@@H]2O[C@H](CO)[C@@H](O)[C@H]2O)c1O,21.9% (inactive)
12,NC(=S)Nc1cccc2ccccc12,-14.4% [at 8.08 µM] (inactive)
13,CC(=O)NC(Cc1ccccc1)C(=O)O (stereo not given),15.1% (inactive)
14,CC(C)(O)Cc1ccccc1,20.8% (inactive)
15,Cc1ccccc1Br,4.41% (inactive)
16,CC12CCC(CC1=O)C2(C)C (stereo not given),24% (inactive)
17,C=C(C)C1CC=C(C)C(O)C1 (stereo not given),9.24% [at 95.3 µM] (inactive)
18,CC1CCN(CCCC(=O)c2ccc(F)cc2)CC1,-14.6% (inactive)
19,C1CCCCCCCCCCC1,10.3% [at 39.1 µM] (inactive)
20,COC(=O)[C@H]1[C@H]2C[C@@H]3c4[nH]c5cc(OC)ccc5c4CCN3C[C@H]2C[C@@H](OC(=O)COc2ccc(OC)cc2)[C@@H]1OC,-13.6% (inactive)
21,CC1=CC(=O)CCC1,18.3% (inactive)
22,CCOC(=O)[C@H](CCc1ccccc1)N[C@@H](C)C(=O)N1CCC[C@H]1C(=O)O,-9.1% (inactive)
23,CCCCCC[C@@H](CCC)C(=O)O,-7.74% (inactive)
24,CCCCC1CCCCC(=O)O1 (stereo not given),12.7% (inactive)
25,CC1=CCC2C(C1)C2(C)C (stereo not given),6.71% (inactive)

# Test: qHTS assay for small molecules that induce genotoxicity in human embryonic kidney cells expressing luciferase-tagged ATAD5 - cell viability (AID 651634); further: nearly all actives have a fitted effect of over 25% in size
# Details: HEK293T ATAD5-luc cells viability, CellTiter-Fluor, 15.5 h; series mostly up to 83.3 µM; activity, negative = cytotoxicity: at the top concentration
# Outline: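 Seeding of 2,000 HEK293T ATAD5-luciferase cells per well preceded pin-tool compound transfer. Plates sat 15.5 hr at 37C under 5% CO2, then fluorescence was read after 30 min with CellTiter-Fluor.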
row,Structure (SMILES),"activity, negative = cytotoxicity"
1,CC(=O)OC(C)(C)C,12.3% (inactive)
2,CC(C)(O)c1ccccc1,4.58% (inactive)
3,OCC(CO)(CO)COCC(CO)(CO)CO,11.1% (inactive)
4,C[C@H](O)C(=O)Nc1c(I)c(C(=O)NC(CO)CO)c(I)c(C(=O)NC(CO)CO)c1I,14.3% [at 39.1 µM] (inactive)
5,CSc1ccc(C=O)cc1,14.6% (inactive)
6,NCC[C@H](O)C(=O)N[C@@H]1C[C@H](N)[C@@H](O[C@H]2O[C@H](CN)[C@@H](O)[C@H](O)[C@H]2O)[C@H](O)[C@H]1O[C@H]1O[C@H](CO)[C@@H](O)[C@H](N)[C@H]1O,-11.4% (inactive)
7,CCN1CCN(c2cc3c(cc2F)c(=O)c(C(=O)O)cn3C2CC2)CC1,2.84% (inactive)
8,CCCCCCCCCCCCCCC,-1.91% (inactive)
9,C/C=C1\C(=O)C[C@H]2[C@@H]3CCC4=CC(=O)CC[C@]4(C)[C@H]3CC[C@]12C,8.47% (inactive)
10,c1cc(CN2CCCCC2)cc(OCCCNc2nc3ccccc3s2)c1,12.9% (inactive)
11,CC(C)(C)N(CCO)CCO,7.78% [at 95.3 µM] (inactive)
12,COc1cc(C)cc(O)c1,16.4% (inactive)
13,COc1ccc(NC(C)=O)cc1,-9.92% [at 95.3 µM] (inactive)
14,CC(=O)c1ccc(C)cc1,13.5% (inactive)
15,COC(C(=O)O)c1ccccc1 (stereo not given),9.36% (inactive)
16,COc1ccc(COC=O)cc1,12.5% (inactive)
17,CCCCC=O,4.88% (inactive)
18,C#CC(O)CCCCC (stereo not given),14.2% [at 95.3 µM] (inactive)

row,Structure (SMILES),"activity, negative = cytotoxicity"
1,COc1cc(CCC(C)=O)ccc1O,15.7% (inactive)
2,NC(N)=NS(=O)(=O)c1ccc(N)cc1,15.7% [at 39.1 µM] (inactive)
3,NC(=O)c1ncn([C@@H]2O[C@H](CO)[C@@H](O)[C@H]2O)c1O,13.6% (inactive)
4,NC(=S)Nc1cccc2ccccc12,-8.88% [at 8.08 µM] (inactive)
5,CC(=O)NC(Cc1ccccc1)C(=O)O (stereo not given),10.1% (inactive)
6,CC(C)(O)Cc1ccccc1,34.7% (inactive)
7,Cc1ccccc1Br,7.28% (inactive)
8,CC12CCC(CC1=O)C2(C)C (stereo not given),1.45% (inactive)
9,C=C(C)C1CC=C(C)C(O)C1 (stereo not given),3.54% [at 95.3 µM] (inactive)
10,CC1CCN(CCCC(=O)c2ccc(F)cc2)CC1,10.8% (inactive)
11,C1CCCCCCCCCCC1,17.5% [at 39.1 µM] (inactive)
12,COC(=O)[C@H]1[C@H]2C[C@@H]3c4[nH]c5cc(OC)ccc5c4CCN3C[C@H]2C[C@@H](OC(=O)COc2ccc(OC)cc2)[C@@H]1OC,-16.9% (inactive)
13,CC1=CC(=O)CCC1,-9.46% (inactive)
14,CCOC(=O)[C@H](CCc1ccccc1)N[C@@H](C)C(=O)N1CCC[C@H]1C(=O)O,19.8% (inactive)
15,CCCCCC[C@@H](CCC)C(=O)O,-12.4% (inactive)
16,CCCCC1CCCCC(=O)O1 (stereo not given),14% (inactive)
17,CC1=CCC2C(C1)C2(C)C (stereo not given),-20.2% (inactive)

# Test: qHTS assay for small molecule disruptors of the mitochondrial membrane potential - cell viability (AID 720634);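 further: human HepG2 liver cancer cells; nearly all actives have a fitted effect of over 20% in size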
# Details: HepG2 viability, ATP luminescence (CellTiter-Glo), 1 h; series mostly up to 83.2 µM; activity change, negative = cytotoxicity: at the top concentration
# Outline: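 Measuring cytotoxicity alongside mitochondrial potential, the screen quantified ATP by luminescence in HepG2 cells after 1 hr compound incubation and a 30 min room-temperature CellTiter-Glo step.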
row,Structure (SMILES),"activity change, negative = cytotoxicity"
1,CC(=O)OC(C)(C)C,12.5% (inactive)
2,CC(C)(O)c1ccccc1,5.58% (inactive)
3,OCC(CO)(CO)COCC(CO)(CO)CO,12.6% (inactive)
4,C[C@H](O)C(=O)Nc1c(I)c(C(=O)NC(CO)CO)c(I)c(C(=O)NC(CO)CO)c1I,-4.31% [at 39.1 µM] (inactive)
5,CSc1ccc(C=O)cc1,7.38% (inactive)
6,NCC[C@H](O)C(=O)N[C@@H]1C[C@H](N)[C@@H](O[C@H]2O[C@H](CN)[C@@H](O)[C@H](O)[C@H]2O)[C@H](O)[C@H]1O[C@H]1O[C@H](CO)[C@@H](O)[C@H](N)[C@H]1O,-4.37% (inactive)
7,CCN1CCN(c2cc3c(cc2F)c(=O)c(C(=O)O)cn3C2CC2)CC1,14.3% (inactive)
8,CCCCCCCCCCCCCCC,8.27% (inactive)
9,C/C=C1\C(=O)C[C@H]2[C@@H]3CCC4=CC(=O)CC[C@]4(C)[C@H]3CC[C@]12C,-14.1% (inactive)
10,c1cc(CN2CCCCC2)cc(OCCCNc2nc3ccccc3s2)c1,-4.3% (inactive)
11,CC(C)(C)N(CCO)CCO,13.2% [at 95.3 µM] (inactive)
12,COc1cc(C)cc(O)c1,-6.96% (inactive)
13,COc1ccc(NC(C)=O)cc1,9.22% [at 95.3 µM] (inactive)
14,CC(=O)c1ccc(C)cc1,12.3% (inactive)
15,COC(C(=O)O)c1ccccc1 (stereo not given),15.4% (inactive)
16,COc1ccc(COC=O)cc1,8% (inactive)
17,CCCCC=O,7.48% (inactive)
18,C#CC(O)CCCCC (stereo not given),11.5% [at 95.3 µM] (inactive)

row,Structure (SMILES),"activity change, negative = cytotoxicity"
1,COc1cc(CCC(C)=O)ccc1O,3.32% (inactive)
2,NC(N)=NS(=O)(=O)c1ccc(N)cc1,-10.2% [at 39.1 µM] (inactive)
3,NC(=O)c1ncn([C@@H]2O[C@H](CO)[C@@H](O)[C@H]2O)c1O,8.3% (inactive)
4,NC(=S)Nc1cccc2ccccc12,7.63% [at 8.08 µM] (inactive)
5,CC(=O)NC(Cc1ccccc1)C(=O)O (stereo not given),6.88% (inactive)
6,CC(C)(O)Cc1ccccc1,3.67% (inactive)
7,Cc1ccccc1Br,6.34% (inactive)
8,CC12CCC(CC1=O)C2(C)C (stereo not given),9.07% (inactive)
9,C=C(C)C1CC=C(C)C(O)C1 (stereo not given),17.1% [at 95.3 µM] (inactive)
10,CC1CCN(CCCC(=O)c2ccc(F)cc2)CC1,8.47% (inactive)
11,C1CCCCCCCCCCC1,8.66% [at 39.1 µM] (inactive)
12,COC(=O)[C@H]1[C@H]2C[C@@H]3c4[nH]c5cc(OC)ccc5c4CCN3C[C@H]2C[C@@H](OC(=O)COc2ccc(OC)cc2)[C@@H]1OC,-5.54% (inactive)
13,CC1=CC(=O)CCC1,5.67% (inactive)
14,CCOC(=O)[C@H](CCc1ccccc1)N[C@@H](C)C(=O)N1CCC[C@H]1C(=O)O,-8.66% (inactive)
15,CCCCCC[C@@H](CCC)C(=O)O,12.3% (inactive)
16,CCCCC1CCCCC(=O)O1 (stereo not given),-1.25% (inactive)
17,CC1=CCC2C(C1)C2(C)C (stereo not given),13.7% (inactive)
